In PubChem BioAssay AID1220 (Sanford-Burnham Center for Chemical Genomics, 2008):
The campaign covered roughly 190,000 compounds. About 1,300 (0.68%) were called active. Rule as the data show it: active = inhibition above about 50%; inactive = the rest. This excerpt belongs to a sample that is enriched for actives.

molecular target: Mannose-6-phosphate isomerase (Homo sapiens) (UniProt P34949); assay: MPI inhibition at elevated mannose 6-phosphate – biochemical, fluorescence intensity, high mannose 6-phosphate, primary screen (AID 1220); settings: recombinant PMI enzyme, coupled fluorescence intensity; at 20 µM; hits give high values
Sequence (P34949 whole entry, looked up): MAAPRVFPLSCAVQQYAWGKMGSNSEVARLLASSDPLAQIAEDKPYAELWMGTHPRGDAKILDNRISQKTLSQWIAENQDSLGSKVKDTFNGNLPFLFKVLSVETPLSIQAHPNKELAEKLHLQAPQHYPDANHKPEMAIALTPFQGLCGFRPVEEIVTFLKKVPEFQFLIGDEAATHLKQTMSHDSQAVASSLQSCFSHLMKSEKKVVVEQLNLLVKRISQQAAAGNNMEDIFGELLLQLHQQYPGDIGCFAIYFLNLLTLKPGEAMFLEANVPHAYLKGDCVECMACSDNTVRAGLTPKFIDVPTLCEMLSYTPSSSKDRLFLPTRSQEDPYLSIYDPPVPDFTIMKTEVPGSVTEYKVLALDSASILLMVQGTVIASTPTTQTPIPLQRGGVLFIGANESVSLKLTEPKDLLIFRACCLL

| SMILES | inhibition |
| --- | --- |
| O=C(NCc1ccccc1)C1=C[C@@H](c2csc3ccccc23)C[C@@H](OCCCCO)O1 | 53.8% (active) |
| CC(C)c1ccc(NC(=S)Nc2ccc3cn[nH]c3c2)cc1 | 46.1% (inactive) |
| COc1ccc(-c2[nH]ncc2CNCC(C)(C)N2CCOCC2)cc1F | 8.1% (inactive) |
| COc1ccc(S(=O)(=O)N2CCN(CC(=O)Nc3ccc(F)c(F)c3)CC2)cc1 | -16.5% (inactive) |
| COc1ccc(CCNc2ccc(S(=O)(=O)N3CCCC3)cc2[N+](=O)[O-])cc1 | -0.1% (inactive) |
| NC(=O)CSc1nc2ccccc2nc1SCC(N)=O | -6.6% (inactive) |
| O=C(c1ccc(S(=O)(=O)c2ccccc2)cc1)N1CCc2ccccc2C1 | 60.2% (active) |
| COc1cc(NC(C)CCCN)c2ncccc2c1Oc1ccccc1 (stereo not drawn) | 56.6% (active) |
| COCCCn1[nH]c2c3c(ccc2c1=O)C(=O)c1ccccc1C3=O | 14.1% (inactive) |
| COc1cc(CN2CCN(C(=O)CC(C)C)CC2)cc(OC)c1OC | -4.9% (inactive) |
| COc1cccc2c(=O)c(C/C=C(/C)Cl)c(C)[nH]c12 | 4.6% (inactive) |
| COc1cccc(C(=O)Nc2ccc3c(c2)C(=O)N(CCC(=O)O)C3=O)c1 | 3.7% (inactive) |
| COc1ccc(CCC(=O)N2c3ccccc3CC2C)cc1 (stereo not drawn) | 14.3% (inactive) |
| CC(=O)Nc1c([N+](=O)[O-])cc2[nH]c(=O)[nH]c2c1[N+](=O)[O-] | 56.9% (active) |
| CC(C)OCc1c(C(=O)OC/C(O)=C(\C#N)c2nc3ccccc3[nH]2)oc2ccccc12 | 28.4% (inactive) |
| CCOC(=O)C1(Cc2ccccc2C)CCCN(Cc2ccc(NC(C)=O)cc2)C1 (stereo not drawn) | -4.1% (inactive) |
| COc1ccc(NC(=S)Nc2ccccc2SC)c(OC)c1 | 20.7% (inactive) |
| Cc1ccc(S(=O)(=O)N2CCN(S(=O)(=O)N3CCCCC3)CC2)cc1 | 10.1% (inactive) |
| Cn1c(/C(C#N)=C/c2ccncc2)nc2ccccc21 | 30.7% (inactive) |
| CCN1CCN(Cc2nc3c(c(=O)n(C)c(=O)n3C)n2CCc2ccccc2)CC1 | -1.1% (inactive) |
| Cc1ccc(S(=O)(=O)N2CCN(CC(=O)NC3CCCc4ccccc43)CC2)cc1C (stereo not drawn) | 13.8% (inactive) |
| CCC(C)(C)n1nnnc1C(c1ccncc1)N1CCC(C)CC1 (stereo not drawn) | -5.6% (inactive) |
| CCOc1cc(NC(=S)NCC2CCCO2)c(OCC)cc1NC(=O)CC(C)C (stereo not drawn) | 15.4% (inactive) |
| O=C(O)CCNC(=O)/C(=C/C=C/c1ccccc1)NC(=O)c1ccccc1 | -0.9% (inactive) |
| CC(O)CNCc1ccc(-c2ccccc2)cc1 (stereo not drawn) | 0.1% (inactive) |

| SMILES | inhibition |
| --- | --- |
| CN(Cc1nccn1C)C(=O)CC1C(=O)NCCN1CC(c1ccccc1)c1ccccc1 (stereo not drawn) | 25.1% (inactive) |
| COc1ccc(N2C(=O)/C(=C\c3ccco3)N=C2SCC(=O)N(C(C)C)C(C)C)cc1Cl | 2.5% (inactive) |
| COc1ccc(-c2oc3ncnc(N)c3c2-c2ccccc2)cc1 | 5.7% (inactive) |
| CC(C(=O)Nc1ccncc1)(c1ccccc1)c1ccccc1 | 10.8% (inactive) |
| COc1cc(NC(=O)C2CCCCC2)c2ncccc2c1 | 4.2% (inactive) |
| COc1ccc(C(=S)Nc2ccc(C)cc2)cc1 | 3.8% (inactive) |
| CCOc1cc(N2CCOCC2)c(OCC)cc1NC(=O)c1ccc(OC(C)C)cc1 | 19.1% (inactive) |
| Cc1cccc(OCC(=O)O/N=C(\N)Cc2cccs2)c1 | 0% (inactive) |
| O=C(Nc1ccccc1)C1=C[C@@H](c2ccccc2)C[C@@H](OCc2ccc(CO)cc2)O1 | 15.7% (inactive) |
| c1ccc2c(c1)NC1(CCCCC1)n1c-2nc2ccccc21 | 8.3% (inactive) |
| c1ccc(-c2cc3nccc(-c4ccccn4)n3n2)cc1 | 61.5% (active) |
| O=C1c2cccc3cccc(c23)C(=O)N1Cc1ccco1 | -4.4% (inactive) |
| O=S(=O)(c1ccccc1)N1CCN=C1SCc1ccc(Cl)c(Cl)c1 | -0.5% (inactive) |
| Cc1cccc(OCC(=O)Nc2ccc3nc(C)sc3c2)c1 | -10.9% (inactive) |
| O=C(NC(c1ccc(Cl)cc1)c1c(O)ccc2ccccc12)c1ccccc1 (stereo not drawn) | 27.6% (inactive) |
| COc1nc(OC)nc(N2CCC(C(=O)NC3CCCCCC3)CC2)n1 | 1.4% (inactive) |
| CN(N)c1ccc2c(C(F)(F)F)cc(C(F)(F)F)nc2n1 | -11.3% (inactive) |
| CO[C@H]1C=CO[C@@]2(C)Oc3c(C)c(O)c4c(O)c(c5c(nc6cc(C)ccn65)c4c3C2=O)NC(=O)C(C)=CC=C[C@H](C)[C@H](O)[C@@H](C)[C@@H](O)[C@@H](C)[C@H](OC(C)=O)[C@@H]1C | 32.2% (inactive) |
| CC(=O)Oc1cc2oc(=O)cc(C)c2cc1OC(C)=O | 55.7% (active) |
| CCOc1ccc(NC(=O)c2ccc(NC(=S)NC3CCCCC3)cc2)cc1 | 52.6% (active) |
| Cc1cc2nnc(SC3CCCCN(C(=O)c4ccc(F)cc4)C3=O)n2c2ccccc12 (stereo not drawn) | 3% (inactive) |
| CCC(=O)N(C)/C=C1\Sc2ccccc2C1=O | 5.7% (inactive) |
| CC(C)Cn1c(N)c(C(=O)NCCN2CCOCC2)c2nc3ccccc3nc21 | 20.7% (inactive) |
| N#CC(C#N)=C1C=C2C=C(N3CCCCCC3)CCC2CC1 (stereo not drawn) | 50.6% (active) |
| Cc1c(CN2CCCCC2)c(O)n(CCCO)c(=O)c1C#N | 52.1% (active) |

| SMILES | inhibition |
| --- | --- |
| COc1ccc(C=Nc2ccc3[nH]ncc3c2)c(O)c1 | 59.8% (active) |
| Cc1ccc(N=c2ssnc2Cl)cc1 | 49.8% (inactive) |
| NC(=O)c1c(NC(=S)Nc2ccc(F)cc2)sc2c1CCCC2 | 2.3% (inactive) |
| O=C(O)c1cccc(NS(=O)(=O)c2ccc(C3CCCCC3)cc2)c1 | -7% (inactive) |
| COc1ccc(CNC(=O)CSc2nnc3c(Cl)cc(C(F)(F)F)cn23)cc1OC | 12.9% (inactive) |
| CCOc1cc(N2CCOCC2)c(OCC)cc1NC(=O)CN1CCCC(C)C1 (stereo not drawn) | 30.5% (inactive) |
| CCOC(=O)CNC(=O)C1(c2ccccc2)CCCC1 | 3.8% (inactive) |
| C/C(=N/OCc1ccc(Br)cc1)c1ccccn1 | 1.2% (inactive) |
| CCOC(=O)c1oc2ccccc2c1NC(=O)COC | -10.9% (inactive) |
| CC(C(=O)OCC(=O)Nc1ccc(S(=O)(=O)N2CCCCC2)cc1)N1C(=O)c2ccccc2C1=O (stereo not drawn) | 7.2% (inactive) |
| COc1cccc(NC(=O)c2ccc(-c3ccccc3[N+](=O)[O-])o2)c1 | -0.2% (inactive) |
| CCCn1c(CNc2ccccc2O)nc2ccccc21 | 34.6% (inactive) |
| O=C(Cn1cnc2ccccc2c1=O)Nc1ccc2c(c1)OCO2 | 1% (inactive) |
| COc1cccc(OC)c1C(=O)NC(=S)Nc1ccc2oc(=O)ccc2c1 | 10.5% (inactive) |
| Cc1nc2c3cc(F)ccc3n(Cc3ccccc3)c2s1 | 32.5% (inactive) |
| Cc1nn2cnc3sc4c(c3c2nc1=O)CCCC4 | 1.4% (inactive) |
| Nc1nc(SCc2c(Cl)cccc2Cl)n[nH]1 | -8.6% (inactive) |
| S=C(Nc1cccc2ccccc12)NC1CCCCC1 | 48.3% (inactive) |
| COc1ccccc1NC(=S)NCc1ccco1 | -7.4% (inactive) |
| O=[N+]([O-])c1ccc(N2CCCC2)cc1N1CCCC1 | 50.2% (active) |
| O=C(O)c1cccc(NS(=O)(=O)c2ccc3nnn(O)c3c2)c1 | 11.9% (inactive) |
| O=c1cc(-c2ccccc2)c2ccccc2[nH]1 | 10% (inactive) |
| O=C(CCN1CCOCC1)c1ccccc1 | -3.1% (inactive) |
| O=C(CCS(=O)(=O)Cc1ccc(Cl)cc1)NCCCN1CCOCC1 | 4.1% (inactive) |
| O=C(CNc1ccc2ccccc2c1)N/N=C/c1ccc([N+](=O)[O-])o1 | 46.2% (inactive) |

| SMILES | inhibition |
| --- | --- |
| N#C/C(=C\c1ccc(N2CCOCC2)cc1)c1ccccc1 | 2.5% (inactive) |
| Clc1cccc(Cl)c1Cn1cnc2c(N3CCCCCC3)ncnc21 | 14.8% (inactive) |
| CC1(C)CC(=O)CC(C2(O)C(=O)N(Cc3ccccc3)c3ccccc32)O1 (stereo not drawn) | 0.6% (inactive) |
| C=CCNC(=S)Nc1cccc(NC(=S)NCC=C)c1 | 5.5% (inactive) |
| COc1ccc(N2CSC3=C(C#N)C(c4cc(OC)c(OC)cc4OC)CC(=O)N3C2)c(OC)c1 (stereo not drawn) | 36.9% (inactive) |
| CC(=O)c1ccc(-c2cccs2)s1 | 0.2% (inactive) |
| CC1CCC(C(C)C)C(OC(=O)COC(=O)c2ccc(N)cc2)C1 (stereo not drawn) | 16.2% (inactive) |
| O=C1CC(N2CCN(Cc3ccc4c(c3)OCO4)CC2)C(=O)N1CCc1ccccc1 (stereo not drawn) | 4.8% (inactive) |
| COc1ccc(C2C3C(=O)N(Cc4ccccc4)C(=O)C3ON2c2ccccc2)c(OC)c1OC (stereo not drawn) | 15% (inactive) |
| N#CC1=C(N)N(c2ccccc2)C2=C(C(=O)CCC2)C1c1ccccc1 (stereo not drawn) | 51.2% (active) |
| O=C(O)C1CCCN1c1ncccc1[N+](=O)[O-] (stereo not drawn) | 50.8% (active) |
| O=C1S/C(=C\c2ccc(N3CCOCC3)o2)C(=O)N1Cc1c(F)cccc1Cl | 56.3% (active) |
| CCOC(=O)CN1C(=O)S/C(=C/c2ccc(N3CCCCC3)o2)C1=O | 24.1% (inactive) |
| CCc1ccc(C(=O)CN2C(=O)C(C)N(c3ccc(C)cc3)C2=O)cc1 (stereo not drawn) | 4.9% (inactive) |
| COc1ccc(N2C(=O)CC(n3c(CCCCO)nc4ccccc43)C2=O)cc1 (stereo not drawn) | -9.5% (inactive) |
| Cc1cccc(OCC(=O)OCC(=O)c2c(N)n(C)c(=O)n(C)c2=O)c1C | 3.8% (inactive) |
| O=C(NC1Cc2ccccc2C1)c1cc(COc2ccc(F)cc2Cl)on1 | -6.1% (inactive) |
| COC(=O)CN1C(=O)C2(C(C#N)=C(N)Oc3c2c(C)nn3-c2ccccc2)c2ccccc21 (stereo not drawn) | 58.9% (active) |
| CCCCCCCCCS(=O)(=O)Nc1cc(C)ccn1 | 7.7% (inactive) |
| O=C(COc1ccccc1[N+](=O)[O-])NNC(=O)Nc1cccc2ccccc12 | 59.8% (active) |
| Nc1nnc(N2CCc3ccccc32)s1 | 6.2% (inactive) |
| Nc1cc(Cl)ccc1Oc1ccc(Cl)cc1 | -1.6% (inactive) |
| CC1CCN(c2c(NCC3CCC(C(=O)NCCc4ccccc4)CC3)c(=O)c2=O)CC1 (stereo not drawn) | 1.2% (inactive) |
